# Most compounds without a hit are left out; they make up all but 5.4% or so of the library.
# Calb FLC – C. albicans growth modulation with fluconazole. C. albicans CaCi-2 (fluconazole-resistant clinical isolate) + fluconazole, Alamar Blue growth, 48 h. growth inhibition, % (test concentration not listed). 300,000 tested, 0.57% active;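 active = growth inhibition above about 58% in most replicates, limit read from the data, passing the limit was not always enough; inconclusive = exactly half the replicates above a set limit; inactive = most replicates below a set limit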;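 also: all wells also contain fluconazole at 8 µg/ml as a sub-toxic cotreatment; 0% = median of DMSO wells and 100% = median of geldanamycin control wells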
# ALR H2O2 inh – human ALR oxidase inhibition via reduced H2O2; purified ALR, DTT oxidation, H2O2 HRP-luminol luminescence; inhibition, % (no concentration beside the values); 290,000 tested, 3.8% active; P55789;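 active = mean replicate inhibition above about 79%, with every replicate also reaching it, limit read from the data; inconclusive = only one of the two criteria met; inactive = mean below limit and not every replicate reaching it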
# CSC inhib – blocks cancer stem cells | cancer stem cell-like cells viability, luminescence | inhibition, % at 7.5 µM | 300,000 tested, 1.1% active | AID 2717; in the data active = inhibition above about 75%; inconclusive = no clear call, values can overlap the other calls; tested in HMLE shEcad cells
# PP1 inh – blocks human PP1-alpha phosphatase, a PP5 counter-screen; AID 2235; purified PP1alpha, OMFP fluorescence; P62136; inhibition, % at 6.7 µM; 320,000 tested, 0.9% active;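 active = inhibition above the mean inhibition of all tested compounds plus 3 SD, computed separately for each screening campaign, cut at about 15% in these data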
# PP5 primary – blocks human protein phosphatase 5 activity; P53041; inhibition, % at 6.7 µM; 320,000 tested, 0.18% active; purified PP5c, OMFP substrate fluorescence;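 active = inhibition above the campaign's mean inhibition across all tested compounds plus 3 SD, cut at about 9.5% in these data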;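 also: 0% = DMSO only and 100% = 100 µM cantharidin control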
# Target sequence (P53041 whole entry, looked up): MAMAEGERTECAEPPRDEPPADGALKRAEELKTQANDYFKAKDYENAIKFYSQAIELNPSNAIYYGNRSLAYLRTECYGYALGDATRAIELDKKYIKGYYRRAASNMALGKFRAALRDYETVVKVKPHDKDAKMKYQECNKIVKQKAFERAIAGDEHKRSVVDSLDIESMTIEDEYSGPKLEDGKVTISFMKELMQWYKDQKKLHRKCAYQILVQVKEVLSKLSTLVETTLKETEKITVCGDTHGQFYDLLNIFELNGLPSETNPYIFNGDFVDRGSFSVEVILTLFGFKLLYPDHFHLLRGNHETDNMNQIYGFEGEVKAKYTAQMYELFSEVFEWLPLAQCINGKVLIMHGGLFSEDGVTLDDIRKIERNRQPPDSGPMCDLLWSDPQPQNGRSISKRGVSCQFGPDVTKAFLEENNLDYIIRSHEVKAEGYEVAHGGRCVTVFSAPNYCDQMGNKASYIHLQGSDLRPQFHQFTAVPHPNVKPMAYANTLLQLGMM
# Active calls of the source: *; ? = inconclusive; · = no result given.
SMILES,Calb FLC,ALR H2O2 inh,CSC inhib,PP1 inh,PP5 primary
O=C(OCC(=O)N1CCCc2ccccc21)c1cccc(S(=O)(=O)N2CCOCC2)c1,-7.1,0.3,-0.4,-1.9,4.2
O=C(NCc1ccccn1)C(=O)NCC(c1ccco1)N1CCN(c2ccc(F)cc2)CC1 (centres undefined),-3.1,98.0*,-5.1,-5.6,0.4
Cc1cccc(C(=O)N2CCCC(Nc3ccc(F)c(F)c3)C2)n1 (centres undefined),-4.2,45.3,2.6,-0.9,4.1
O=C(CSCc1cccc(Cl)c1)NCc1ccc2c(c1)OCO2,-41.7,-6.2,5.2,-0.6,2.6
CC(C)(C)c1ccc(C(=O)CC(=O)c2cc(Cl)ccc2O)cc1,106.3*,-2.6,3.4,-1.3,2.3
O=Nc1ccc(O)c2ncccc12,-11.5,49.5,36.8,-2.6,1.5
Cc1ccc(S(=O)(=O)N2CCOCC2)cc1C(=O)NC(=S)N1CC(C)CC(C)C1 (centres undefined),-25.9,·,·,-3.0,1.8
COc1ccc(/C=N/Nc2ccc([N+](=O)[O-])cc2)cc1O,-18.6,95.3*,21.2,1.1,1.1
O=C(CN1C(=O)S/C(=C\C=C\c2ccccc2)C1=O)Nc1ccc(C(=O)O)cc1,0.4,98.4*,4.6,9.6,2.0
Cc1ccc(S(=O)(=O)CC(=O)Nc2nc3ccc(S(N)(=O)=O)cc3s2)cc1,27.1,-2.9,2.2,-1.1,-0.5
O=C(O)c1ccc(Nc2cnc3ccccc3n2)cc1,94.6*,-10.2,2.6,-2.1,2.2
COc1ccc(CNC(=O)[C@H](C)NC(=O)C2CCN(S(=O)(=O)c3ccc(C)cc3)CC2)cc1,-5.1,-0.9,3.4,-3.5,-2.8
CN(C)c1ccc(-c2nn3c(-c4ccc(Cl)cc4)nnc3s2)cc1,-6.8,·,·,·,·
CC(C)Oc1ccc2c(=O)c(-c3ccccc3)coc2c1,·,·,2.6,-1.7,3.1
O=C(Nc1ccc(F)cc1)Nc1nnc(Cc2ccccc2)s1,-6.4,-14.8,34.9,16.6*,0.2
O=C(C1CCC(=O)N1Cc1ccccc1Cl)N1CCN(c2ccc(F)cc2)CC1 (centres undefined),0.9,97.4*,-7.8,-3.6,1.3
C=CCCc1ccc(C#N)c(SCc2c(C(=O)OCC)c3cc(OC(C)=O)c(Br)cc3n2C)n1,-20.9,·,1.4,-0.7,-1.8
CCCC(=O)NC(=S)Nc1ccccc1N1CCOCC1,15.3,-21.9,-8.0,-3.0,-1.4
CC(C)CN1C(=O)c2ccc(C(=O)Nc3ccccc3C(=O)O)cc2C1=O,17.5,80.7*,-3.9,3.2,1.7
Brc1cccc(CNc2nc3ccccc3n2CCN2CCCCC2)c1,8.3,·,7.1,1.2,3.5
Cc1c(CCOC(=O)CC23CC4CC(CC(C4)C2)C3)sc[n+]1CC(=O)c1ccc(Br)cc1,3.9,2.0,117.5*,14.8,4.2
O=C(O)c1ccc(CSc2nc(-c3ccc(Cl)cc3)cc(C(F)(F)F)n2)cc1,-1.5,-3.4,?,16.9*,4.4
C[C@H](NC(=O)c1nc[nH]c1C(=O)NCCCCCNC(=O)OC(C)(C)C)C(=O)OCc1ccccc1,-4.1,3.9,-2.9,0.7,2.8
COc1ccccc1-n1cnnc1SCC(=O)Nc1cc(C(C)(C)C)nn1-c1ccccc1,-3.1,-1.9,4.7,0.2,1.1
NS(=O)(=O)c1ccc(CNC(=O)c2ccccn2)cc1,-3.4,-2.5,0.3,-3.2,1.6
SMILES,Calb FLC,ALR H2O2 inh,CSC inhib,PP1 inh,PP5 primary
O=C(C1CC1)N1CCN=C1SCc1ccccc1,-0.9,-0.7,5.8,1.1,2.3
CC(C)Oc1cccc(C(=O)C2CCCN(C(=O)c3ccnn3C)C2)c1 (centres undefined),-3.4,-13.5,3.6,2.1,1.8
Cc1cccc(NC(=S)N/N=C/c2ccc([N+](=O)[O-])s2)c1,-7.4,-29.1,125.5*,6.1,3.5
COc1ccc(-c2csc(NC(=O)CSCc3c(C)noc3C)n2)cc1OC,2.5,-8.5,3.2,-5.2,2.5
CCCNC(=O)c1ccc2c(=O)c(O)c(-c3ccc(Cl)c([N+](=O)[O-])c3)[nH]c2c1,114.3*,-14.3,-16.0,3.9,0.1
Cn1c(SCc2cccc([N+](=O)[O-])c2)nc2c(c1=O)SCC2,-0.4,98.7*,8.8,1.7,0.3
CCOC(=O)N1CCC(NC(=O)c2ccc(CO)c(C(=O)NC3CCN(C(=O)OCC)CC3)c2)CC1,-3.5,-11.1,-6.8,-0.7,4.7
CC1(C)OC(=O)C2(Cc3ccccc3N3CCCCC32)C(=O)O1 (centres undefined),-15.9,98.7*,-7.1,0.5,0.5
Cc1cc(S(=O)(=O)N2CCCC2)ccc1OCC(=O)N1CCCCC1,3.3,-3.0,-10.4,-2.6,0.4
CCN(CC)Cc1c(C(=O)N/N=C/c2ccc(OCc3ccccc3C)cc2)nnn1-c1nonc1N,4.1,-6.3,10.8,16.4*,3.6
O=C(OCC(=O)N1N=C(c2ccc(Cl)cc2)CC1c1ccco1)c1cncc(Br)c1 (centres undefined),·,-2.0,-6.5,·,·
CCOc1ccc(NC(=O)Nc2ccc(Cc3ccncc3)cc2)cc1,14.9,-1.4,80.4*,-0.6,0.8
CCOC(=O)N1CCN(C(=O)c2cccc(-n3c(=S)[nH]c4cc(Cl)ccc4c3=O)c2)CC1,-14.6,79.2*,9.1,-0.1,1.5
COc1ccc(-c2cc(N)n(S(=O)(=O)c3c(F)c(F)c(F)c(F)c3F)n2)cc1OC,76.1*,29.5,41.5,-4.8,5.5
Cc1ccc(/C=C/C(=O)c2ccc(N3CCOCC3)cc2)s1,29.3,-13.7,7.8,-2.7,4.5
O=C(CSc1nc2ccsc2c(=O)n1CC1CCC(C(=O)O)CC1)c1ccc(F)cc1 (centres undefined),-26.2,6.3,-0.7,-4.6,0.6
CC1(c2ccccc2)NC(=O)N(CC(=O)Nc2nc(-c3ccccn3)cs2)C1=O (centres undefined),-0.9,·,·,12.0,4.4
CCCc1nc(NC2CCCCC2)c(C#N)c2c1COC(C)(C)C2,-10.8,-0.3,105.8*,-1.9,1.4
CCC(C)c1c(O)nc(SCC(=O)N2CCCCCC2)[nH]c1=O (centres undefined),3.4,96.8*,-3.3,-1.7,-1.3
O=C(NCCc1ccccc1)C1CCC(CNc2c(N3CCCCC3)c(=O)c2=O)CC1 (centres undefined),-1.2,·,0.1,-2.5,3.2
O=C(N/N=C\c1c[nH]c2ccccc12)c1ccc(O)cc1,-2.3,45.9,3.1,·,·
COC(=O)c1c(C)[nH]c(C(=O)N2CCN(c3ccc(OC)cc3)CC2)c1C,11.3,95.6*,3.8,-2.7,-0.3
Cc1cccc(C(=O)N2CCCC(N3CCN(c4cccc(Cl)c4)CC3)C2)n1 (centres undefined),-7.5,18.8,-3.4,-4.3,-2.2
Cc1ccc(N2CCN(CCCN3C(=O)C4CCCN4C3=O)CC2)cc1 (centres undefined),18.9,98.3*,-0.6,-1.4,1.8
O=C(Nc1ncc(Cc2ccc(SC(F)F)cc2)s1)c1ccc(OC(F)F)cc1,2.3,-13.0,75.2*,2.5,3.2
SMILES,Calb FLC,ALR H2O2 inh,CSC inhib,PP1 inh,PP5 primary
COc1cc(/C=N/NC(=O)c2cncc(Br)c2)cc([N+](=O)[O-])c1O,35.5,7.3,10.7,17.4*,3.7
Cc1occc1C(=O)NCc1ccccn1,-4.1,82.3*,-10.7,4.8,-1.0
Cc1ccc2[nH]c3c(c2c1)CCc1cn[nH]c1-3,32.2,98.7*,29.8,1.7,8.0
COc1ccc(OC)c(-c2cc(-c3cccnc3)nc(N)c2C#N)c1,-6.2,-3.4,76.3*,2.3,0.9
COc1cccc(NC(=O)Nc2nnc(Cc3ccc(F)cc3)s2)c1,4.7,-7.0,1.0,2.2,1.8
O=C1OCc2cc(-n3cccc3)ccc21,28.6,0.8,-16.6,-5.3,-0.2
Cc1ccc(OCC(=O)N/N=C/c2cn(C)c3ccccc23)cc1,4.1,-10.4,·,-1.0,0.5

# Screening data as filed in PubChem.
